Among all 52,000 compounds or so, about 1,700 (3.3%) were called active. The entries come from a sample that favours actives as a whole. A number with no mark means an inactive call. Cut-off read from the data, not from the text of the source: active = survival mostly below about 52% (no sharp cut-off); inactive = mostly above about 56%.
Each compound was assayed on Wild type (assay: S. aureus survival, RN4220 and DeltatarO strains – OD600, teichoic acid synthesis inhibitors, primary screen (AID 463173)). Details: S. aureus RN4220 wild type/DeltatarO growth, OD600, 18 h, hits give low values, screened at 18.75 µg/mL (by protocol).

Compound | survival
CC(C)(C)C1CCc2c(sc(NC(=O)c3ccccc3F)c2C(=O)NCc2ccco2)C1 (stereo not given) | 70%
CC(C)CCNc1ncnc2c1nnn2Cc1ccccc1 | 111%
O=C(NCc1ccccc1)c1nc[nH]c1C(=O)NCc1ccccc1 | 123%
O=C(CCSCc1ccccc1Cl)NCCc1ccccc1 | 74%
COc1ccc(NC(=O)COc2ccc(S(=O)(=O)NC3CCCCC3)cc2)cc1OC | 74%
Cc1ccc(C(C)C)c(OCC(=O)Nc2ccc(C(=O)OC3CCCCC3)cc2)c1 | 6% (active)
Oc1ccc(NCc2ccccc2OCc2ccc(Cl)cc2)cc1 | 72%
Cc1nc2cccnc2n1C1CCN(C(=O)Nc2ccccc2C(F)(F)F)CC1 | 72%
CC(=O)c1cccc(NC(=O)CSc2nc3ccccc3nc2Cc2ccc(F)cc2)c1 | 73%
Cc1ccc2oc(=O)n(CCCOc3ccc(Cl)cc3)c2c1 | -9% (active)
COc1ccc(-c2nc(C)c(CCNC(=O)c3cccs3)s2)cc1OC | 69%
COc1cccc(CNc2ncnc3c2nnn3C)c1 | 79%
Cc1ccc(NC(=O)CN2C(=O)c3ccccc3Sc3ccc(C(=O)N4CCOCC4)cc32)c(Cl)c1 | -6% (active)
CC(Oc1ccccc1)C(=O)Nc1c(C(=O)Nc2cccc(F)c2)oc2ccccc12 (stereo not given) | 57%
COc1ccc(-n2c(=O)c3sc4ccccc4c3n(C)c2=O)cc1 | 83%
CCc1ccccc1Nc1nc2ccccc2n2cnnc12 | 147%
O=C(Nc1ccc(N2C(=O)C=CC2=O)cc1Cl)c1ccco1 | 105%
NS(=O)(=O)c1ccc(CCNC(=O)CCn2c(=O)c3cccn3c3cccnc32)cc1 | 92%
CCCCCCSc1ncc(C#N)c(N)n1 | 119%
COc1cc(C2CC(=O)N(Cc3cccc(F)c3)c3ccccc3S2)cc(OC)c1OC (stereo not given) | 83%
COc1ccc(-c2cc(C(F)(F)F)nc(-n3nc(C(F)(F)F)cc3C)n2)cc1 | 50%
COc1ccc(N(Cc2cccs2)C(=O)c2ccc(OCC(C)C)cc2)cc1 | 113%
COCCCNC(=O)CCCCn1c(=O)c2ccccc2n(CC(=O)Nc2ccc(C)cc2C)c1=O | 82%

Compound | survival
Cc1ccc(Cn2c(=N)n(CC(=O)c3ccccc3)c3ccccc32)cc1 | 107%
Cn1cc(-c2cc3n(n2)CCC(=O)N3CCCC(=O)Nc2ccccc2Cl)c2ccccc21 | -6% (active)
Cc1ccc(CNC(=O)c2cc3c(=O)oc4ccc(C)cc4c3s2)cc1 | 88%
C=Cc1ccc(Cn2c(C(=O)O)c(CNCCc3ccccc3)c3ccc(C)cc32)cc1 | 69%
CS(=O)(=O)n1c(=O)sc2ccccc21 | 121%
COc1ccccc1CCNC(=O)c1cc2c(=O)n3cccc(C)c3nc2n1C | 85%
Cc1c(Cl)cccc1NC(=O)CSc1nc2ncccc2o1 | 1% (active)
Cc1ccc(Cn2c(CNC(=O)CCc3ccccc3)nc3cccnc32)cc1 | 99%
CC(C)(C)OC(=O)N1CCC(c2c(C(=O)N3CCN(c4ccccn4)CC3)cnn2-c2ccccc2Cl)CC1 | 53%
COc1ccc(CC(=O)NCc2ccc3c(c2)CCN3C(=O)c2cccc(C)c2)cc1 | -6% (active)
COc1cc(OC)c(NC(=O)CCCn2nc(C)c3c(C)n(-c4ccccc4)nc3c2=O)cc1Cl | 0% (active)
COc1ccc(-n2c(=O)c3ccccc3n(CC(=O)Nc3ccccc3OC)c2=O)cc1 | 89%
COc1cc(OC)c(NC(=O)Cn2cnc3c(nc4n3CCCCC4)c2=O)cc1Cl | 59%
COC(=O)c1c(NC(=O)Cc2coc3cc(C)ccc23)sc2c1CCC2 | 106%
COc1cc(NC(=O)CN(c2cc(C)cc(C)c2)S(=O)(=O)c2c(C)[nH]c(=O)[nH]c2=O)cc(OC)c1 | 83%
CN(C)c1ccc(CNC(=O)c2ccc3nc(CCc4ccccc4)oc3c2)cc1 | 78%
COc1ccc(C2CC(=O)N(Cc3cccc(F)c3)c3ccccc3S2)cc1 (stereo not given) | 9% (active)
CCc1ccc(NC(=O)CN(c2cc(C)cc(C)c2)S(=O)(=O)c2c(C)[nH]c(=O)[nH]c2=O)cc1 | 68%
c1cc2c(cc1CNC1CCCC1)OCO2 | 104%
CCc1ccc(OCC(=O)Nc2c(C(=O)c3ccccc3)oc3ccccc23)cc1 | 65%
Cc1cccc(NC(=O)c2ccc(F)c(S(=O)(=O)N3CCC4(CC3)OCCO4)c2)c1 | 71%
COc1ccc(NC(=O)CSc2nc(-c3ccc(OC)c(OC)c3)[nH]c2-c2ccc(C)cc2)cc1 | 139%
CCN(CC)CCCNC(=O)c1nn(-c2ccc(OC)c(Cl)c2)c(=O)c2c1c1ccccc1n2C | 80%

Compound | survival
Cc1ccc(C2=Nc3ccccc3N(CC(=O)Nc3ccccc3F)C(=O)C2)cc1C | 83%
O=C(CSc1nc(-c2ccc(F)cc2)[nH]c1-c1ccccc1)Nc1ccccc1 | 70%
O=C(NCCc1ccccc1)C1CCN(c2ncnc3c2nc2n3CCCCC2)CC1 | -4% (active)
Brc1cccc(-c2nn(-c3ccccc3)c3c2cnc2cc4c(cc23)OCO4)c1 | 86%
CCC1Oc2ccccc2N(CC(=O)NCc2ccc(C)cc2)C1=O (stereo not given) | 77%
Cc1ccc(Cl)cc1N1CCN(CCCNC(=O)Cn2ncc3c([nH]c4ccccc43)c2=O)CC1 | 99%
COc1ccc(C)cc1NC(=O)CN1C(=O)CSc2ccc(S(=O)(=O)N3CCCC3)cc21 | 93%
Cc1ccc(C)c(NC(=O)CSc2nc3ccccc3nc2N2CCOCC2)c1 | 76%
COc1ccccc1NC(=O)c1c(NC(=O)Cc2ccccc2)sc2c1CCC(C(C)(C)C)C2 (stereo not given) | 102%
CCc1c(C)nc2cc(-c3ccccc3)[nH]n2c1=O | 106%
Cc1[nH]n2c(=O)cc(-c3ccc(Cl)cc3)nc2c1-c1ccccc1 | -17% (active)
CSc1ccc(CCNC(=O)c2cc(C)nc3c2c(C)nn3-c2ccccc2)cc1 | 124%
CCN(c1ncnc2c1cnn2-c1cc(Cl)ccc1C)C1CCCCC1 | 80%
COCCNC(=O)CSc1nnc(-c2ccc(OC)c(OC)c2)c(-c2ccc(OC)c(OC)c2)n1 | 68%
CCOc1ccc(NC(=O)NCCN2CCN(c3cc(Cl)ccc3C)CC2)cc1 | 53%
CCCCS(=O)(=O)c1oc(-c2ccc(F)cc2)nc1S(=O)(=O)c1ccccc1 | 7% (active)
COc1ccc(-c2nn3c(-c4ccc(OC)cc4)nnc3c3ccccc23)cc1 | 73%
COc1cc(OC)c(NC(=O)c2cc3c(s2)-c2ccc(Cl)cc2SC3)cc1Cl | 96%
CCCCCn1c(=O)[nH]c2cc(C(=O)Nc3ccc(OC)c(OC)c3)ccc2c1=O | 74%
Cn1cc(S(=O)(=O)N2CCCC2)cc1C(=O)Nc1ccc(C(F)(F)F)cc1 | 109%
Cc1ccc2c(c1)N(C(=O)N1CCC(C(=O)Nc3cccc(F)c3)CC1)CCO2 | 70%
CC(C)(C)C1CCc2c(sc(NC(=O)CCC(=O)O)c2C(=O)Nc2ccccc2C(F)(F)F)C1 (stereo not given) | 1% (active)
CCOc1ccc(OCC)c(Nc2cc(C)nc3nc(-c4ccco4)nn23)c1 | -1% (active)

Compound | survival
CC1=C(c2ccc(C)c(C)c2)S(=O)(=O)N=C1N1CCC(C(=O)N2CCC(C)CC2)CC1 | 81%
CCOC(=O)c1ccc(NC(=O)c2cnc3c(-c4ccc(F)cc4)c(C)nn3c2C)cc1 | 120%
Cc1ccccc1C(=O)NCc1ccc2c(c1)CCN2C(=O)c1ccccc1 | 71%
COc1nnc(-c2ccc(N3CCCCC3)c(NC(=O)c3ccc(C)cc3)c2)c2ccccc12 | 36%
COc1ccc(CCNc2nc(SCc3cccc(F)c3)nc3ccccc23)cc1OC | 80%
O=C(c1ccc(F)cc1)n1nc(-c2ccccc2)nc1NCc1ccc(F)cc1 | 19%
COc1cc(-c2noc(CSc3nc(-c4ccccc4)cc(=O)[nH]3)n2)cc(OC)c1OC | 59%
CCCOc1ccc(CNC(=O)c2ccc(-n3c(C)cc4c3CCC(C)C4)cc2)cc1 (stereo not given) | 113%
CN(c1ccccc1)S(=O)(=O)c1ccc(NC(=O)c2nc(S(C)(=O)=O)ncc2Cl)cc1 | 2% (active)
CCOC(=O)c1cnc2c(C)cc(C)cc2c1Nc1ccccc1OCC | -1% (active)
COc1cc(C(=O)Nc2ccc(OCc3cc(=O)n4cccc(C)c4n3)cc2)cc(OC)c1OC | 133%
O=C(CSc1c2c(nc3cc(Cl)ccc13)CCCC2)N1CCN(c2ccccc2)CC1 | 44%
CC(=O)c1cccc(NC(=O)c2sc(-n3nc(C)c(Cc4ccc5c(c4)OCO5)c3C)nc2C)c1 | 94%
CCCSc1nc2c([nH]c3ccccc32)c(=O)n1C | 87%
COc1ccc(CCNC(=O)c2ccc(Cn3c(=O)c4ccccc4n(Cc4ccccc4Cl)c3=O)cc2)cc1OC | 95%
COc1ccc(/C=C/C(=O)Nc2ccc(Cl)c(Cl)c2)cc1 | 80%
Cc1ccc(CN(Cc2ccco2)C(=O)COc2ccccc2C)cc1 | 83%
Cc1ccc(CNC(=O)c2ccc3c(c2)NC(=O)C(CS(=O)(=O)Cc2cccc(F)c2)N3)cc1 (stereo not given) | 117%
COc1ccc(CCC(=O)NCc2ccc3c(c2)CCN3C(=O)c2cccc(C)c2)cc1 | 67%
CSc1ccc(CNC(=O)Cn2nc(N3CCN(c4ccccc4)CC3)ccc2=O)cc1 | 64%
COc1ccc(C(=O)NCC(c2ccc3c(c2)OCO3)N2CCN(c3ccccc3F)CC2)cc1 (stereo not given) | 77%
